Results filed as inconclusive are left out. Active and inactive are the calls of the source. Unless noted, calls follow the shape of the dose curve; as a rule, active = well fitted curve in the direction sought with a large enough effect in the repeat runs; inconclusive = weak or mixed curves; inactive = no such curve, though single readings can be large; an effect the other way counts as inactive or inconclusive.
How the values were obtained:
[1] = qHTS assay to identify small molecule antagonists of the retinoid-related orphan receptor gamma (ROR-gamma) signaling pathway - cell viability counter screen (AID 1159520); also: nearly all actives have a fitted effect of over 50% in size; also: potency is read from the fitted curve at half-maximal effect
How it was run: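 Tet-on ROR gamma CHO cells (1,000/well) were plated 4 hr, given compounds in DMSO for 2 hr at 37 C, then induced with 1 uM final doxycycline for 16 hr. Viability was read as ATP by CellTiter-Glo luminescence after 30 min.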

[2] = molecular target: Nuclear receptor ROR-gamma (Homo sapiens) (UniProt P51449); test: qHTS assay to identify small molecule antagonists of the retinoid-related orphan receptor gamma (ROR-gamma) signaling pathway (AID 1159521; also: nearly all actives have a fitted effect of over 50% in size; also: potency is read from the fitted curve at half-maximal effect)
How it was run: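 CHO cells expressing RORγ under a TET-on promoter, luciferase under RORE control. Dox 1 uM final, 16 h; compounds added 2 h prior. Luminescence decrease measured.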

[3] = molecular target: Retinoic acid receptor RXR-alpha (Homo sapiens) (UniProt P19793); test: qHTS assay to identify small molecule agonists of the RXR signaling pathway (AID 1159527; calls by dose curve; also: nearly all actives have a fitted effect of over 35% in size)
Chain of Retinoic acid receptor RXR-alpha (Homo sapiens) (P19793 whole entry, looked up): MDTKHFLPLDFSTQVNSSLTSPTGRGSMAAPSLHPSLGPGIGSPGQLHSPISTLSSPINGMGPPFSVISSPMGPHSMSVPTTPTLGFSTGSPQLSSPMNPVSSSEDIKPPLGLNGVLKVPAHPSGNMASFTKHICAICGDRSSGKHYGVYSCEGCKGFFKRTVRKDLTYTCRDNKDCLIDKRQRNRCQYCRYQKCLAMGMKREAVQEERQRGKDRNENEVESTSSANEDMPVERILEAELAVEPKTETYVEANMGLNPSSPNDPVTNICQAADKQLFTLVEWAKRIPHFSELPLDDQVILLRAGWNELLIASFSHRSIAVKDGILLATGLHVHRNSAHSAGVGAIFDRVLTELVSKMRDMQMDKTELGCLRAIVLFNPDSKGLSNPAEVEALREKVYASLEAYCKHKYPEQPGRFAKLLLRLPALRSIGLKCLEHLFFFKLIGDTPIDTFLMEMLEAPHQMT
How it was run: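 Beta-lactamase reporter assay, agonist format. Engineered HEK 293T line, charcoal-stripped FBS at 2%, overnight (16 hr) exposure, fluorescence at 460 and 530 nm after 405 nm excitation.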

[4] = qHTS assay to identify small molecule agonists of the RXR signaling pathway - cell viability counter screen (AID 1159529); also: series mostly up to about 77 µM; nearly all actives have a fitted effect of over 50% in size
How it was run: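 Same-well viability check after the LiveBLAzer FRET read: CellTiter-Glo added, luminescence measured after 30 min at room temperature. Reporter HEK 293T cells had been treated with compounds for 16 hr following a 5 hr preincubation.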

[5] = qHTS assay to identify small molecule antagonists of the retinoid acid receptor (RAR) signaling pathway - cell viability counter screen (AID 1159551); also: nearly all actives have a fitted effect of over 35% in size; also: potency is read from the fitted curve at half-maximal effect
How it was run: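 C3RL4 RARE-luciferase line; cpds + retinol 1 uM final, 6 h, 37 C/5% CO2; CellTiter-Glo ATP luminescence, 30 min RT.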

[6] = qHTS assay to identify small molecule antagonists of the retinoic acid receptor (RAR) signaling pathway (AID 1159552; also: nearly all actives have a fitted effect of over 50% in size; also: potency is read from the fitted curve at half-maximal effect)
How it was run: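 Readout: luciferase luminescence, 30 min post-reagent at RT. Setup: C3RL4 RARE reporter cells, compounds plus retinol 1 uM final, 6 hr incubation at 37 C and 5% CO2.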

[7] = qHTS assay to identify small molecule agonists of the peroxisome proliferator-activated receptor delta (PPARd) signaling pathway - cell viability counter screen (AID 743211); also: nearly all actives have a fitted effect of over 55% in size; also: potency is read from the fitted curve at half-maximal effect
How it was run: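 Luminescent ATP viability assay (CellTiter-Glo, 30 min RT) in UAS-bla HEK293H cells carrying the PPAR delta reporter construct, 3000 cells/well, after a 17 h compound treatment at 37 C.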

[8] = molecular target: Peroxisome proliferator-activated receptor delta (Homo sapiens) (UniProt Q03181); test: qHTS assay to identify small molecule agonists of the peroxisome proliferator-activated receptor delta (PPARd) signaling pathway (AID 743212; calls by dose curve)
Chain of Peroxisome proliferator-activated receptor delta (Homo sapiens) (Q03181 whole entry, looked up): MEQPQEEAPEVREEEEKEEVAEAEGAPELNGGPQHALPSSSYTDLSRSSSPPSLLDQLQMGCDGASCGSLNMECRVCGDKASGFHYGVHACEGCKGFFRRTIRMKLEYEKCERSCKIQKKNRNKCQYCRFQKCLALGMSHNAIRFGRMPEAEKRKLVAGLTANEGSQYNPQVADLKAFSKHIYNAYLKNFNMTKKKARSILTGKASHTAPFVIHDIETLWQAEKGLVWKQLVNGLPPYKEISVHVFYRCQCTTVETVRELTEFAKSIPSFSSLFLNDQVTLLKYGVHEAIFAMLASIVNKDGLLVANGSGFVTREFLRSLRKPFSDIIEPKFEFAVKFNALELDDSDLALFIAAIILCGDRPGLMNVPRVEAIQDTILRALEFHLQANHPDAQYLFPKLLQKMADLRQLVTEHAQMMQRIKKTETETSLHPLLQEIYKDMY
How it was run: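 Beta-lactamase reporter read by fluorescence (LiveBLAzer B/G FRET, 2 h, room temperature). Test agents, in DMSO, incubated at 37 C with PPARd-bla HEK293H cells.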

[9] = qHTS assay to identify small molecule antagonists of the peroxisome proliferator-activated receptor delta (PPARd) signaling pathway - cell viability counter screen (AID 743213); also: nearly all actives have a fitted effect of over 50% in size
How it was run: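 Same-well viability: cells pre-incubated 5 h, dosed with compound plus 300 nM L165041, kept 17 h at 37 C, FRET substrate 2 h RT, then CellTiter-Glo 30 min RT and luminescence.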

[10] = qHTS assay to identify small molecule agonists of the farnesoid-X-receptor (FXR) signaling pathway - cell viability counter screen (AID 743218); also: nearly all actives have a fitted effect of over 45% in size
How it was run: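 Luminescence from CellTiter-Glo, read after 30 min at RT, reports viability of GeneBLAzer FXR-UAS-bla HEK 293T cells treated 16 h with compounds in the wells used for the beta-lactamase reporter.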

[11] = qHTS assay to identify small molecule agonists of the AP-1 signaling pathway (AID 1159526; calls by dose curve)
[12] = qHTS assay to identify small molecule agonists of the retinoic acid receptor (RAR) signaling pathway (AID 1159553)
How it was run: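 RARE-luc C3RL4 cells; overnight attachment 37 C/5% CO2; compound (DMSO) 6 hr; luciferase reagent, 30 min RT; luminescence read-out.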

[13] = molecular target: Peroxisome proliferator-activated receptor delta (Homo sapiens) (UniProt Q03181); test: qHTS assay to identify small molecule antagonists of the peroxisome proliferator-activated receptor delta (PPARd) signaling pathway (AID 743215; active = well fitted inhibition curve with a large enough effect in the signal ratio in the repeat runs, not every such curve was filed as active; the % refers to the signal ratio;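 also: cells stimulated with agonist L165041 at 300 nM final during compound exposure; potency is read from the fitted curve at half-maximal effect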)
How it was run: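 HEK293H GeneBLAzer PPARd UAS-bla reporter cells; cpd + L165041 300 nM final, 17 h 37 C; LiveBLAzer B/G FRET substrate 2 h RT; fluorescence intensity read-out. Antagonist mode.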

[14] = qHTS assay to identify small molecule antagonists of the farnesoid-X-receptor (FXR) signaling pathway - cell viability counter screen (AID 743221; active = well fitted cell-killing curve with a large enough effect in the repeat runs, not every such curve was filed as active; also: nearly all actives have a fitted effect of over 50% in size)
How it was run: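 In GeneBLAzer FXR-UAS-bla HEK 293T cells stimulated with 50 uM chenodeoxycholic acid (final), compounds acted for 16 h at 37 C. Viability was assessed afterwards by CellTiter-Glo luminescence.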

[15] = molecular target: Vitamin D3 receptor (Homo sapiens) (UniProt P11473); test: qHTS assay to identify small molecule antagonists of the vitamin D receptor (VDR) signaling pathway (AID 743223; active = well fitted inhibition curve with a large enough effect in the signal ratio in the repeat runs, not every such curve was filed as active; the % refers to the signal ratio; also: potency is read from the fitted curve at half-maximal effect)
Chain of Vitamin D3 receptor (Homo sapiens) (P11473 whole entry, looked up): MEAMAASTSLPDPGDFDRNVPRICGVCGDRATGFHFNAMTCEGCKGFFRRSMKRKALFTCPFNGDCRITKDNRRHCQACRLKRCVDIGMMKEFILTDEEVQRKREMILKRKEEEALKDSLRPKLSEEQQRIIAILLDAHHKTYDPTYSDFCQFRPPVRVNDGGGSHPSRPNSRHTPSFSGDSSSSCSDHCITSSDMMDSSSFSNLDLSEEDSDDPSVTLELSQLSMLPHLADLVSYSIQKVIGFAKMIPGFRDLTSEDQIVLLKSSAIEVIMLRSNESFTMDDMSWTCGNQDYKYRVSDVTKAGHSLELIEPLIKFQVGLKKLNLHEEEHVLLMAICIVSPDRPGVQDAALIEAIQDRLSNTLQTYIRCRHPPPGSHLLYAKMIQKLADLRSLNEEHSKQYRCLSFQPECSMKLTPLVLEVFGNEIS
How it was run: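 Agonist 1alpha,25-dihydroxyvitamin D3 (3 nM in well) was added with each compound to VDR-bla cells preincubated 4 h. Cells stood 16 h at 37C, then FRET substrate 2 h at room temperature; fluorescence intensity recorded.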

[16] = qHTS assay to identify small molecule agonists of the vitamin D receptor (VDR) signaling pathway - cell viability counter screen (AID 743224); also: nearly all actives have a fitted effect of over 50% in size; also: potency is read from the fitted curve at half-maximal effect
How it was run: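 Cytotoxicity counter screen: VDR-bla cells, 16 h compound exposure at 37C, 5% CO2; CellTiter-Glo luminescence, 30 min RT, same wells as bla read.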

[17] = qHTS assay to identify small molecule antagonists of the vitamin D receptor (VDR) signaling pathway - cell viability counter screen (AID 743225); also: nearly all actives have a fitted effect of over 50% in size; also: potency is read from the fitted curve at half-maximal effect
How it was run: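 Luminescent cell viability (CellTiter-Glo) in VDR-bla HEK 293T cells after 16 h compound exposure at 37C in the presence of 3 nM final 1-alpha,25-dihydroxy vitamin D3.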

[18] = molecular target: Bile acid receptor (Homo sapiens) (UniProt Q96RI1); test: qHTS assay to identify small molecule agonists of the farnesoid-X-receptor (FXR) signaling pathway (AID 743220; active = well fitted activation curve with a large enough effect in the signal ratio in the repeat runs, not every such curve was filed as active; the % refers to the signal ratio)
Chain of Bile acid receptor (Homo sapiens) (Q96RI1 whole entry, looked up): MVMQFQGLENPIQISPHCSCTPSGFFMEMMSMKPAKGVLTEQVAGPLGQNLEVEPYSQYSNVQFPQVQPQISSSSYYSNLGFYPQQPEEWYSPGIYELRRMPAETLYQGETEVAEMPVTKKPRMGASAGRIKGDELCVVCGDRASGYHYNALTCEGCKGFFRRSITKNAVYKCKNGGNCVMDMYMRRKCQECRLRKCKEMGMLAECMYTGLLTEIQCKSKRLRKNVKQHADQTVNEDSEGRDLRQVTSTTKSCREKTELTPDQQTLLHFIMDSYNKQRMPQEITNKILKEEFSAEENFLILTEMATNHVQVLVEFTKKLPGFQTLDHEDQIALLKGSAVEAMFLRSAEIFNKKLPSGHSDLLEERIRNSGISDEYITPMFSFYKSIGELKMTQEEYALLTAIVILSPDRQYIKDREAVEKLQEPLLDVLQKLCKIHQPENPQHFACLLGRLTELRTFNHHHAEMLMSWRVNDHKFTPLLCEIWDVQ
How it was run: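 FXR-UAS-bla HEK 293T cells carrying a UAS-driven beta-lactamase reporter were plated for 5 h at 37C/5% CO2, then exposed to DMSO-dissolved Tox21 10K compounds for 16 h at 37C. A LiveBLAzer B/G FRET substrate was loaded for 2 h at room temperature before fluorescence reading.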

[19] = qHTS assay to identify small molecule agonists of the AP-1 signaling pathway - cell viability counter screen (AID 1159525; calls by dose curve; also: nearly all actives have a fitted effect of over 55% in size)
How it was run: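 Each titration point was normalised to DMSO and tetra n-octyl ammonium bromide controls. The read was Cell Titer Glo luminescence after 30 min at RT, following 5 h compound exposure of ME-180 AP-1-bla cells at 37 °C.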

Measured: Potency

CCOC=C(C(=O)OCC)C(=O)OCC
inactive: [1] | [2] | [3] | [4] | [5] | [6]

NCc1ccco1
inactive: [1] | [2] | [3] | [4] | [5]

O=C(N[C@H](CO)[C@H](O)c1ccc([N+](=O)[O-])cc1)C(Cl)Cl
inactive: [7] | [8] | [9] | [10] | [1] | [2] | [11] | [3] | [4] | [5] | [12]

CC(=O)Nc1ccc(N=Nc2cc(C)ccc2O)cc1
inactive: [1] | [2] | [4] | [5] | [6]

CC(=O)[C@]1(O)Cc2c(O)c3c(c(O)c2[C@@H](O[C@H]2C[C@H](N)[C@H](O)[C@H](C)O2)C1)C(=O)c1ccccc1C3=O
active: [13] 3.76 µM | [15] 1.9 µM | [1] 26.6 µM | [6] 0.298 µM
inactive: [7] | [9] | [14] | [16] | [17] | [2] | [4]

Cc1ccc2n[nH]nc2c1
inactive: [1] | [2] | [11] | [3] | [4]

C[C@H]1O[C@@H](O[C@H]2CC[C@@]3(C)[C@H](CC[C@@H]4[C@@H]3C[C@@H](O)[C@]3(C)[C@@H](C5=CC(=O)OC5)CC[C@]43O)C2)C[C@H](O)[C@@H]1O[C@H]1C[C@H](O)[C@H](O[C@H]2C[C@H](O)[C@H](O[C@@H]3O[C@H](CO)[C@@H](O)[C@H](O)[C@H]3O)[C@@H](C)O2)[C@@H](C)O1
inactive: [18] | [1] | [2] | [11] | [5] | [6] | [12]
active: [7] 0.298 µM | [16] 0.298 µM | [17] 0.338 µM

O=c1cc[nH]cc1
inactive: [1] | [2] | [11] | [4] | [5]

COc1ccc(OC)c(N=Nc2c(O)ccc3ccccc23)c1
active: [1] 30.6 µM | [5] 17.2 µM
inactive: [2] | [6]

CO[Si](OC)(c1ccccc1)c1ccccc1
inactive: [1] | [5]
active: [2] 61.1 µM

Clc1cccc(Cl)n1
inactive: [1] | [2] | [3] | [4] | [5]

O=C1OC(O)C(C(Cl)Cl)=C1Cl (centres undefined)
active: [1] 7.07 µM | [2] 14.1 µM
inactive: [8] | [14] | [19] | [5]

CCc1cccc(C)c1N(C(=O)C(=O)O)C(C)COC (centres undefined)
inactive: [1] | [2] | [3] | [4] | [5] | [6]

Cc1c[nH]c(=O)[nH]c1=O
inactive: [1] | [2] | [11] | [4] | [5] | [6]

Cc1ccc(N=Nc2c(O)ccc3ccccc23)c(C)c1
inactive: [1] | [2] | [11] | [4] | [5] | [6]
